Records with an inconclusive call do not appear. Calls of active or inactive are those of the source. Calls follow the shape of the dose curve; as a rule, active = well fitted cell-killing curve with a large enough effect; inconclusive = small, poorly fitted or top-dose-only effect, or effect the other way; inactive = flat fitted curve, though single readings scatter.
Columns and labels:
Test in all cases: Primary qHTS to identify gynecologic anti-cancer compounds using libraries of approved drugs and bioactive compounds (AID 1345084); also: nearly all actives have a fitted effect of over 55% in size
C33A = details: Gynecologic cancer cell panel viability, ATPlite luminescence, 48 h; series mostly up to 57.5 µM
Outline: (§1)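 Cells, 1,000 per well, were allowed to settle for 16 h at 37 C before compound addition. Five concentrations were tested for 48 h, and viability was read by ATPlite luminescence after 15 min at room temperature.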

CAOV3 = details: Gynecologic cancer cell panel viability, ATPlite luminescence, 48 h; series mostly up to 57.5 µM
Outline: as §1

CASKI = details: Gynecologic cancer cell panel viability, ATPlite luminescence, 48 h; series mostly up to 57.5 µM
Outline: as §1

Es-2 = details: Gynecologic cancer cell panel viability, ATPlite luminescence, 48 h; series mostly up to 57.5 µM
Outline: as §1

HeLa = details: Gynecologic cancer cell panel viability, ATPlite luminescence, 48 h; series mostly up to 57.5 µM
Outline: as §1

Hek293T = details: Gynecologic cancer cell panel viability, ATPlite luminescence, 48 h, control line for the selectivity index; series mostly up to 57.5 µM
Outline: as §1

JEG-3 = details: Gynecologic cancer cell panel viability, ATPlite luminescence, 48 h; series mostly up to 57.5 µM
Outline: as §1

OV90 = details: Gynecologic cancer cell panel viability, ATPlite luminescence, 48 h; series mostly up to 57.5 µM
Outline: as §1

PA-1 = details: Gynecologic cancer cell panel viability, ATPlite luminescence, 48 h; series mostly up to 57.5 µM
Outline: as §1

SKOV3 = details: Gynecologic cancer cell panel viability, ATPlite luminescence, 48 h; series mostly up to 57.5 µM
Outline: as §1

Tov-21-G = details: Gynecologic cancer cell panel viability, ATPlite luminescence, 48 h; series mostly up to 57.5 µM
Outline: as §1

Tov112D = details: Gynecologic cancer cell panel viability, ATPlite luminescence, 48 h; series mostly up to 57.5 µM
Outline: as §1
% is scaled to controls: 0 for no effect and ±100 for the full control effect.

CNC(=O)c1ccc2c(c1)CCO[C@H]2CCN1CCN(c2ccc(C(N)=O)cc2)CC1
inactive: Potency (C33A) | Potency (CAOV3) | outcome (CASKI) | Potency (Es-2) | Potency (HeLa) | Potency (Hek293T) | Potency (JEG-3) | Potency (OV90) | Potency (PA-1) | Potency (SKOV3) | Potency (Tov-21-G) | Potency (Tov112D)

COC(=O)c1c(CC=C(C)C)c(OC2OC(CO)C(O)C(O)C2O)c2ccccc2c1OC1OC(CO)C(O)C(O)C1O (stereo unspecified)
inactive: Potency (C33A) | Potency (CAOV3) | outcome (CASKI) | Potency (Es-2) | Potency (HeLa) | Potency (Hek293T) | Potency (JEG-3) | Potency (OV90) | Potency (PA-1) | Potency (SKOV3) | Potency (Tov-21-G) | Potency (Tov112D)

C/C=C(\C)C(=O)OC[C@H]1O[C@@H](O[C@H]2[C@@H](O[C@H]3O[C@H](COC(=O)/C(C)=C/C)[C@@H](O)[C@H](O)[C@H]3O[C@@H]3O[C@H](COC(=O)/C(C)=C/C)[C@@H](O)[C@H](OC(=O)/C(C)=C/C)[C@H]3O)O[C@H](COC(=O)/C(C)=C/C)[C@@H](O)[C@@H]2O)[C@H](O)[C@@H](O)[C@@H]1O
inactive: activity change, negative = cytotoxicity (C33A) -2.71% [at 11.6 µM] | activity change, negative = cytotoxicity (CAOV3) -1.73% [at 11.6 µM] | activity change, negative = cytotoxicity (CASKI) 3.51% [at 11.6 µM] | activity change, negative = cytotoxicity (Es-2) 2.21% [at 11.6 µM] | activity change, negative = cytotoxicity (HeLa) -5.02% [at 11.6 µM] | activity change, negative = cytotoxicity (Hek293T) -12.9% [at 11.6 µM] | activity change, negative = cytotoxicity (JEG-3) -4.46% [at 11.6 µM] | activity change, negative = cytotoxicity (OV90) -7.83% [at 11.6 µM] | activity change, negative = cytotoxicity (PA-1) 0.401% [at 11.6 µM] | activity change, negative = cytotoxicity (SKOV3) -1.49% [at 11.6 µM] | activity change, negative = cytotoxicity (Tov-21-G) -1.7% [at 11.6 µM] | activity change, negative = cytotoxicity (Tov112D) 6.68% [at 11.6 µM]

C[C@H](/C=C/[C@@]1(O)[C@H](C)CC(=O)CC1(C)C)O[C@@H]1O[C@H](CO[C@@H]2OC[C@@H](O)[C@H](O)[C@H]2O)[C@@H](O)[C@H](O)[C@H]1O
inactive: Potency (C33A) | Potency (CAOV3) | outcome (CASKI) | Potency (Es-2) | Potency (HeLa) | Potency (Hek293T) | Potency (JEG-3) | Potency (OV90) | Potency (PA-1) | Potency (SKOV3) | Potency (Tov-21-G) | Potency (Tov112D)

CC(O)C(=O)/C=C/C=C/C(=O)OC1C=C2COC(=O)C2(O)C2(C)CCCC(C)(C)C12 (stereo unspecified)
inactive: Potency (C33A) | Potency (CAOV3) | outcome (CASKI) | Potency (Es-2) | Potency (HeLa) | Potency (Hek293T) | Potency (JEG-3) | Potency (OV90) | Potency (PA-1) | Potency (SKOV3) | Potency (Tov-21-G) | Potency (Tov112D)

COc1cccc(OC)c1-c1ccc(C[C@H](NC(=O)c2c(Cl)cccc2Cl)C(=O)O)cc1
inactive: Potency (C33A) | Potency (CAOV3) | outcome (CASKI) | Potency (Es-2) | Potency (HeLa) | Potency (Hek293T) | Potency (JEG-3) | Potency (OV90) | Potency (PA-1) | Potency (SKOV3) | Potency (Tov-21-G) | Potency (Tov112D)

CC(=O)OC[C@@]12C(=O)C[C@@H](C)[C@]3(C[C@@H](c4ccoc4)OC3=O)[C@H]1CC[C@H](OC(C)=O)[C@]21CO1
inactive: Potency (C33A) | Potency (CAOV3) | outcome (CASKI) | Potency (Es-2) | Potency (HeLa) | Potency (Hek293T) | Potency (JEG-3) | Potency (OV90) | Potency (PA-1) | Potency (SKOV3) | Potency (Tov-21-G) | Potency (Tov112D)

C/C=C/C(=O)OC1/C=C/C(O)C(OC(C)=O)CCC(=O)OC1C (stereo unspecified)
inactive: Potency (C33A) | Potency (CAOV3) | outcome (CASKI) | Potency (Es-2) | Potency (HeLa) | Potency (Hek293T) | Potency (JEG-3) | Potency (OV90) | Potency (PA-1) | Potency (SKOV3) | Potency (Tov-21-G) | Potency (Tov112D)

CC1=CCC[C@@H]2[C@@](C)(CCc3ccoc3)[C@H](C(=O)O)CC[C@@]12C
inactive: Potency (C33A) | Potency (CAOV3) | outcome (CASKI) | Potency (Es-2) | Potency (HeLa) | Potency (Hek293T) | Potency (JEG-3) | Potency (OV90) | Potency (PA-1) | Potency (SKOV3) | Potency (Tov-21-G) | Potency (Tov112D)

COC(=O)C1=CO[C@@H](O[C@@H]2O[C@H](CO[C@@H]3O[C@H](CO)[C@@H](O)[C@H](O)[C@H]3O)[C@@H](O)[C@H](O)[C@H]2O)[C@@H]2C(CO)=CC[C@H]12
inactive: Potency (C33A) | Potency (CAOV3) | outcome (CASKI) | Potency (Es-2) | Potency (HeLa) | Potency (Hek293T) | Potency (JEG-3) | Potency (OV90) | Potency (PA-1) | Potency (SKOV3) | Potency (Tov-21-G) | Potency (Tov112D)

COc1cc(C)c(C(=O)OC2C(C)OC(OC3CCC(C)C4C3C=C(C)C3/C(C)=C\CC/C(C)=C/C5(C)C=C(C(=O)O)C(C)CC56OC(=O)/C(=C(\O)C34C)C6=O)C(O)C2O)c(OC)c1 (stereo unspecified)
inactive: activity change, negative = cytotoxicity (C33A) 17.6% [at 11.6 µM] | activity change, negative = cytotoxicity (CAOV3) 11.9% [at 11.6 µM] | activity change, negative = cytotoxicity (CASKI) 0.731% [at 11.6 µM] | activity change, negative = cytotoxicity (Es-2) 6.73% [at 11.6 µM] | activity change, negative = cytotoxicity (HeLa) -3.64% [at 11.6 µM] | activity change, negative = cytotoxicity (Hek293T) 6.05% [at 11.6 µM] | activity change, negative = cytotoxicity (JEG-3) -0.361% [at 11.6 µM] | activity change, negative = cytotoxicity (OV90) 2.6% [at 11.6 µM] | activity change, negative = cytotoxicity (PA-1) -4.04% [at 11.6 µM] | activity change, negative = cytotoxicity (SKOV3) -6.42% [at 11.6 µM] | activity change, negative = cytotoxicity (Tov-21-G) 1.13% [at 11.6 µM] | activity change, negative = cytotoxicity (Tov112D) 1.96% [at 11.6 µM]

C=C1CCC2[C@](C)(CCC[C@]2(C)C(=O)O)[C@H]1CC/C(C)=C/C(=O)OC (stereo partly specified)
inactive: Potency (C33A) | Potency (CAOV3) | outcome (CASKI) | Potency (Es-2) | Potency (HeLa) | Potency (Hek293T) | Potency (JEG-3) | Potency (OV90) | Potency (PA-1) | Potency (SKOV3) | Potency (Tov-21-G) | Potency (Tov112D)

CC[C@H](C)[C@H](NC(=O)[C@H](Cc1ccc(O)cc1)NC(=O)[C@@H](N)C(C)C)C(=O)N[C@@H](Cc1cnc[nH]1)C(=O)N1CCC[C@H]1C(=O)N[C@@H](Cc1ccccc1)C(=O)O
inactive: activity change, negative = cytotoxicity (C33A) 19.1% [at 6.55 µM] | activity change, negative = cytotoxicity (CAOV3) 20.7% [at 6.55 µM] | activity change, negative = cytotoxicity (CASKI) -0.165% [at 6.55 µM] | activity change, negative = cytotoxicity (Es-2) 0.0528% [at 6.55 µM] | activity change, negative = cytotoxicity (HeLa) 25.4% [at 6.55 µM] | activity change, negative = cytotoxicity (Hek293T) 1.27% [at 6.55 µM] | activity change, negative = cytotoxicity (JEG-3) 1.86% [at 6.55 µM] | activity change, negative = cytotoxicity (OV90) -1.9% [at 6.55 µM] | activity change, negative = cytotoxicity (PA-1) 4.28% [at 6.55 µM] | activity change, negative = cytotoxicity (SKOV3) 16.8% [at 6.55 µM] | activity change, negative = cytotoxicity (Tov-21-G) 1.06% [at 6.55 µM] | activity change, negative = cytotoxicity (Tov112D) 12.4% [at 6.55 µM]

Reference: PubChem BioAssay (NCATS)
